Rows were chosen to be rich in hits. Some 5.1% of all compounds tested hit in one or more screens of this group.
Tau fibril FP: tau fibrillization inhibition (FP). K18 P301L tau heparin fibrillization, Alexa594 FP, 6 h. AID 1468. 280,000 compounds, 0.39% hits. Potency, µM (doses to about 57.7 µM), without a hit: at the highest dose activity, negative = inhibition, actives largely listed as inhibitors; further: potency means the concentration at half of the fitted maximal effect; nearly all actives have a fitted effect of over 55% in size
Target sequence (P10636 561-689 P618L limits assumed): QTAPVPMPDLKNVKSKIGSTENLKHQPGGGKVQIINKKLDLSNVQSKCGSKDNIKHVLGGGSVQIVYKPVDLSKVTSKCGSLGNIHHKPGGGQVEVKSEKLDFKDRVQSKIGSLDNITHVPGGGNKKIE
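Heparin (20 uM) drove fibril formation of recombinant tau K18 P301L, 15 uM unlabeled with 0.24 uM Alexa 594 label, for 6 hr at 37 C in 100 mM sodium acetate pH 7. Fluorescence polarization (555/632 nm) read 1 hr after 30 uM ThT.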
Tau fluor cs: counter-screen for tau fibril formation inhibitors; tau K18 P301L Alexa594 fluorescence, heparin fibrillization; Potency, µM (top dose mostly 57.7 µM), without a hit: top-dose activity change, negative = decrease; 280,000 compounds, 0.93% hits; further: potency means the concentration at half of the fitted maximal effect; nearly all actives have a fitted effect of over 55% in size
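Human K18 P301L tau (15 uM unlabeled plus 0.24 uM Alexa 594-labeled, final) in 100 mM sodium acetate pH 7 was mixed with compound and 20 uM heparin and incubated 6 hr at 37 C.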
JMJD2E inh: inhibitors of human JMJD2E histone demethylase; JMJD2E catalytic domain, FDH-coupled NADH fluorescence (FDH is formaldehyde dehydrogenase); Potency, µM (series often up to 57.1 µM), for the others: top-dose activity change, negative = inhibition, hits mostly inhibitors; 230,000 compounds, 1.6% hits; AID 2147; active means well fitted inhibition curve with a large enough effect, not every such curve was filed as active; inconclusive means small, poorly fitted or top-dose-only effect, or another doubt; inactive means no such curve, though single readings can be large or run the other way;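 further: potency means the concentration at half of the fitted maximal effect; 0% = wells with enzyme and -100% = buffer wells without enzyme; nearly all actives have a fitted effect of over 50% in size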
NPSR antag: blocks cAMP signaling of the human neuropeptide S receptor; Q6W5P4; AID 1461; Potency, µM (series often up to 38.3 µM), for inactives: top-dose activity change, negative = inhibition, most hits filed as inhibitors; CHO-NPSR cells, cAMP TR-FRET, antagonist mode; 220,000 compounds, 1% hits; further: potency means the concentration at half of the fitted maximal effect; nearly all actives have a fitted effect of over 50% in size
Target sequence (Q6W5P4 whole entry, looked up): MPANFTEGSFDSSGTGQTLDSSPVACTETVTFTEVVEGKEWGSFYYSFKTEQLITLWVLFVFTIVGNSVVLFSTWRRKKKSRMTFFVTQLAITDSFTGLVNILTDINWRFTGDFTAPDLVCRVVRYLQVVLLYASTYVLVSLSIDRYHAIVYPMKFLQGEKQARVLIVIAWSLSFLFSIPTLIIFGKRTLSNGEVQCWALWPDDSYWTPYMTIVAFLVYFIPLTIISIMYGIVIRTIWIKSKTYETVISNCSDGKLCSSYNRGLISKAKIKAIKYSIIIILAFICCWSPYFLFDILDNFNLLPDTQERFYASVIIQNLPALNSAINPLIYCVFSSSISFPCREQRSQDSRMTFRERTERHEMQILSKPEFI
Tau fibril ThT: blocks human tau fibril formation measured by thioflavin T. P10636. recombinant tau K18 P301L (four-repeat tau fragment), heparin-induced fibrillization, ThT fluorescence. Potency, µM (titrated, usually from 57.4 µM), inactives show at the highest dose activity, negative = inhibition, actives largely listed as inhibitors. 270,000 compounds, 2.1% hits. AID 1460; further: potency means the concentration at half of the fitted maximal effect; nearly all actives have a fitted effect of over 55% in size
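In this qHTS, human K18 P301L tau is incubated with compound and heparin for 6 hr at 37 C, and Thioflavin T fluorescence then reports fibril load.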
PNC assembly inh: inhibitors of perinucleolar compartment assembly | AID 2417 | activity change (PNC), negative = inhibition, % at 10 µM | 140,000 compounds, 3.1% hits | PC3M PTB-GFP, PNC prevalence imaging, 16 h; hits give low values;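 active means readout at or below -70, meaning at least 70% loss of cells showing the perinucleolar compartment, a nuclear body marking cancer cells; inconclusive means readout between -30 and a set limit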;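 further: plate controls were DMSO wells for no effect and camptothecin positive control wells for full effect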
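Compounds are pinned in duplicate onto adhered PC3M cells stably expressing GFP-tagged PTB and incubated 16 h at 37 C. Cells are then fixed, nuclei stained with Hoechst, and PNC-positive cells counted.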
The depositor's hits bear a star; ? = inconclusive; · = not tested or not shown; [ ] = remark or other dose. Unless noted, the call rests on the fitted dose curve; in most records, active means well fitted curve in the direction sought with a large enough effect; inconclusive means small, poorly fitted or top-dose-only effect, or another doubt; inactive means no such curve, though single readings can be large; an effect the other way counts as inactive or inconclusive. Unless noted, on the % scale 0 is the no-effect control and ±100 the full control effect.

SMILES | Tau fibril FP | Tau fluor cs | JMJD2E inh | NPSR antag | Tau fibril ThT | PNC assembly inh
CN(C)CCCO[C@H]1[C@@H]2OC(C)(C)O[C@@H]2O[C@@H]1[C@H](O)CO | · | · | -1%[25.5 µM] | · | · | ·
CCOC(=O)c1cnc2cc(C(F)(F)F)ccc2c1N1CCN(c2cccc(Cl)c2)CC1 | -2% | -21% | · | · | -18% | ·
Cc1ccc(S(=O)(=O)N2CCCc3cc(NS(=O)(=O)c4ccccc4)ccc32)cc1 | ? | ? | · | · | 5% | ·
COc1ccc(NC(=O)Nc2nnc(N3CCCC3)s2)cc1 | 13% | 0% | · | · | -13% | ·
Cc1oc2ncn(CC(C)C)c(=O)c2c1C(=O)N1CCN(c2ccc(F)cc2)CC1 | -4% | -13% | · | · | -10% | ·
CN(C)/C=C1/C=C(c2ccccc2)OC1=O | ? | -23% | ? | -9%[46.1 µM] | 40µM* | 37
COc1ccc(/C=C/c2nc3ccccc3c(=O)n2-c2cccc(C(F)(F)F)c2)cc1 | -2% | -10% | · | · | -2% | ·
Cc1nn(-c2ccccc2)c(C)c1NC(=O)Cc1cccs1 | 7% | -7% | 8% | 3% | -11% | 39
O=C(CSc1nc(O)cc(=O)n1C1CCCC1)Nc1cccc(Cl)c1Cl | 6% | 3% | -3% | -18% | 15% | ·
COC(=O)c1c(-c2cccs2)csc1NC(=O)c1cc(OC)cc(OC)c1 | ? | -29% | · | · | ? | ·
Cc1ccc(C2C(/C=C3/SC(=S)NC3=O)=C(c3cccs3)Oc3ccccc32)cc1 (centres undefined) | -6% | ? | -8% | ? | 13µM* | -26
O=C(N/N=C/c1cc(Cl)ccc1O)c1ccc(Br)cc1 | 8% | -24% | ? | 15% | -6% | -107*
Cc1[nH]c(=O)c(C#N)c2c1CSC(C)(C)C2 | 10% | 7% | -12% | -2%[46.1 µM] | -2% | -100*
Cc1cc(NC(=O)Nc2ccc3c(ccn3C)c2)sn1 | ? | 13µM*[quencher] | -10% | ? | ? | ·
O=C(O)CCCCn1c(SCC(=O)Nc2ccccc2C(F)(F)F)nc2ccsc2c1=O | -1% | 8% | 0% | -6% | 10% | -113*
CC(=O)Nc1sc(N/N=C\c2ccco2)nc1-c1cccs1 | ? | ? | -23% | -11% | 16µM* | ?
O=C(NCc1ccc2c(c1)CCN2C(=O)c1ccccc1)c1cc2ccccc2[nH]1 | ? | -13% | · | · | 10% | ·
COc1ccc(C2=C(Nc3ccc(C)cc3C)c3ccccc3C2=O)cc1 | 0% | -22% | · | · | -19% | ·
Cc1ccc(-n2[nH]c(C)c(/C=N/n3c(C)nc4ccccc4c3=O)c2=O)cc1 | ? | -29% | ? | -18%[46.1 µM] | 25µM* | -19
COc1ccc(-c2nnc(SCC(=O)c3ccc(C)o3)o2)cc1 | -4% | -12% | -3% | 3% | ? | -119*
CCc1noc(-c2ccc(N3CCCCC3)c([N+](=O)[O-])c2)n1 | -8% | -5% | · | · | 6% | ·
O=C(Nc1ccc(Cl)cc1)N[C@@H]1c2c(ccc3ccccc23)OC[C@@H]1CO | 32µM* | ? | 8% | -26%[46.1 µM] | 9% | -106*
O=C(NCc1ccc(Cl)cc1)C1CCN(S(=O)(=O)Cc2ccccc2)CC1 | 2% | -5% | · | · | -5% | ·
Cc1ccc(/C=C(/C#N)C(=O)NC(=O)Oc2ccccc2)cc1 | 8% | 1% | -12% | 9%[46.1 µM] | -6% | -101*
Cc1nn(-c2cccc(Cl)c2)c2c1C(c1ccncc1)C(C#N)=C(N)O2 (centres undefined) | -4% | ? | ? | ? | ? | 59
Cc1ccc(NC(=O)c2ccc(CN3CC(=O)N4CCCCC4C3=O)cc2)cc1C (centres undefined) | -7% | -12% | · | · | -13% | ·
O=[N+]([O-])c1ccc(-c2csc(N/N=C/c3cccnc3)n2)cc1 | 4% | ? | -3% | 3% | 2.2µM* | ·
Cc1nc(NC(=O)c2ccco2)sc1-c1csc(Nc2ccc(Cl)cc2)n1 | 10% | ? | -14% | -8%[46.1 µM] | 7.1µM* | ?

Compound activity: PubChem, National Center for Advancing Translational Sciences (NCATS)
